Pol kappa inh-1: inhibitors of human DNA polymerase kappa; 400,000 tested, 0.53% active; Potency, µM (highest dose often 107 µM), inactives show at the top dose activity, negative = inhibition, most hits filed as inhibitors; purified Pol kappa, fluorescent DNA synthesis assay, 10 min; Q9UBT6; note: potency is the fitted concentration of half-maximal effect; % is set by controls: 0 for no effect and ±100 for the full control effect
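First, compounds were pin-transferred onto 10 nM Pol kappa. After 15 min at room temperature, substrate was added to 50 nM final. Fluorescence was then measured kinetically at 0 and 10 min.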
POLI inh: DNA polymerase iota (human) inhibition | Q9UNA4 | Pol iota fluorescent replication assay, 10 min | Potency, µM (highest dose often 115 µM), for the others: at the top dose activity, negative = inhibition, usual class: inhibitors | 390,000 tested, 1% active | AID 588590; note: potency is the fitted concentration of half-maximal effect
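Pol iota at 10 nM preincubated 15 min with compounds at room temperature; reaction started with fluorescent substrate, 50 nM final. Fluorescence read kinetically at 0 and 10 min; buffer-only wells as negative control.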
Pol beta inh: blocks human DNA polymerase beta activity | Potency, µM (series often up to 114 µM), for inactives: top-dose activity change, negative = inhibition, hits mostly inhibitors | 340,000 tested, 1.3% active | Pol beta primer extension/strand displacement, fluorescence kinetic; note: potency is the fitted concentration of half-maximal effect; % is set by controls: 0 for no effect and ±100 for the full control effect
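Pol beta (10 nM) and compounds were preincubated 15 min at room temperature, then 50 nM substrate (final) started primer extension/strand displacement. Reads were taken at 0 and 10 min; concentration-response data were fitted to a four-parameter Hill equation.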
Pol eta inh-1: inhibitors of human DNA polymerase eta | Q9Y253 | recombinant Pol eta, fluorescent DNA replication assay | Potency, µM (series often up to 114 µM), for inactives: at the top dose activity change, negative = inhibition, most hits filed as inhibitors | 390,000 tested, 1.2% active | AID 588591; note: potency is the fitted concentration of half-maximal effect; % is set by controls: 0 for no effect and ±100 for the full control effect
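Fluorescent replication assay: 50 nM final substrate added after a 15 min room-temperature compound preincubation with 10 nM enzyme. Signal taken at 0 min and again at 10 min.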
WRN inhibitor: WRN helicase (human) inhibition | AID 651768 | 360,000 tested, 0.46% active | Q14191 | Potency, µM (doses to about 114 µM), without a hit: top-dose activity change, negative = inhibition, hits mostly inhibitors | WRN helicase unwinding, fluorescent forked duplex, kinetic; note: potency is the fitted concentration of half-maximal effect; % is set by controls: 0 for no effect and ±100 for the full control effect; nearly all actives have a fitted effect of over 55% in size
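WRN at 20 nM final was preincubated with compound for 15 min at room temperature; reaction started with 100 nM forked duplex oligonucleotide carrying fluorophore and quencher plus 2 mM ATP (final). Unwinding followed kinetically by red fluorescence (ex 525/em 598 nm).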
PI5P4K alpha inh: blocks human PI5P4K alpha kinase activity; P48426; PI5P4Kalpha enzyme, ADP-Glo luminescence, 60 min; hits give low values; max response, %; 330,000 tested, 1.2% active; AID 652105; active = max response of -50% or lower; inconclusive = between -30% and -50%; inactive = -30% or higher; note: value at the top dose of about 77 µM; % is set by controls: 0 for no effect and ±100 for the full control effect
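Enzyme plus substrate dispensed, test compounds pinned in, then ATP (5 microM final) added. After 60 min at RT, ADP-Glo reagent 1 for 45 min and reagent 2 for 30 min preceded luminescence imaging.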
GALK confirm: galactokinase (human) inhibition, confirmation. shares compounds with Pol eta inh-1. purified GALK, Kinase-Glo ATP depletion luminescence. Potency, µM (highest dose often 115 µM), inactives show top-dose activity, negative = inhibition, hits mostly inhibitors. 150 tested, 70% active
Redox cycling: redox cycling activity in phenol red-HRP assay. shares compounds with Pol eta inh-1. Phenol red-HRP H2O2 redox cycling, absorbance 600 nm. Potency, µM (highest dose often 115 µM), inactives show top-dose activity change, negative = H2O2 signal, actives largely listed as inhibitors. 150 tested, 40% active
HEK293 viability: HEK-293 cytotoxicity, GALK inhibitor secondary. Potency, µM (highest dose often 46.1 µM), for inactives: top-dose activity change, negative = cytotoxicity, hits mostly inhibitors. HEK-293 viability, ATP luminescence (CellTiter-Glo), 24/48 h. 170 tested, 10% active. shares compounds with Pol eta inh-1; note: potency is the fitted concentration of half-maximal effect; % is set by controls: 0 for no effect and ±100 for the full control effect
Pol kappa inh-2: Pol kappa (human) inhibition, cherry-pick confirmation; shares compounds with Pol eta inh-1; purified Pol-kappa, fluorescent strand-displacement substrate; Potency, µM, usual class: inhibitors; 920 tested, 76% active; AID 720501; note: potency is the fitted concentration of half-maximal effect
Pol eta inh-2: Pol eta (human) inhibition, cherry-pick confirmation | Potency, µM, usual class: inhibitors | shares compounds with Pol eta inh-1 | Pol eta primer extension, TAMRA/BHQ fluorescence, 10 min | 2,600 tested, 64% active; note: potency is the fitted concentration of half-maximal effect
* = called active by the depositor; ? = inconclusive; nt = not tested or not shown; [ ] = remark or other dose. Compounds with a hit are over-represented: about 2.8% of the library has one in this group of screens. Unless noted, calls come from the whole dose curve; as a rule, active = well fitted curve in the direction sought with a large enough effect; inconclusive = small, poorly fitted or top-dose-only effect, or another doubt; inactive = no such curve, though single readings can be large; an effect the other way counts as inactive or inconclusive.

SMILES	Pol kappa inh-1	POLI inh	Pol beta inh	Pol eta inh-1	WRN inhibitor	PI5P4K alpha inh	Pol eta inh-2	others
CCNC(=O)c1c(NC(=O)Cc2coc3ccc(CC)cc23)sc2c1CCCC2	-16%	4%	2%	-18%	nt	nt	nt
Cc1nnc(NC(=O)c2cc(-c3ccncc3)nc3c(C)cccc23)s1	-11%	79µM*	7%	45µM*	-11%	-21	67*
O=C(C1Cc2ccccc2CN1C(=O)c1ccccc1)N1CCN(c2ccccc2)CC1 (stereo not drawn)	?	?	32µM*	79µM*	-7%[11.6 µM]	-24	76*	Pol kappa inh-2=?
O=C(Nc1cccnc1Cl)c1ccc(=O)oc1	45µM*	22µM*	13µM*	20µM*	?	?	?
C=C[C@@H]1c2cc(C)ccc2N(S(=O)(=O)c2ccc(C)cc2)[C@H](c2ccc(C(C)(F)F)cc2)C1(C#N)C#N	4%	29%	nt	nt	nt	nt	nt
Cc1ccc(CSc2oc(-c3ccco3)nc2S(=O)(=O)c2ccc(Cl)cc2)cc1	-1%	-21%	0%	3%	nt	nt	nt
S=c1[nH]nc(-c2cc(-c3ccccc3)n[nH]2)n1/N=C/c1cccc(Cl)c1	?	25µM*	7.1µM*	40µM*	50µM*	-15	27*
Cc1ccc(S(=O)(=O)c2nc(-c3ccco3)oc2SCC(=O)c2ccc(Cl)cc2)cc1	3%	?	1%	0%	nt	nt	nt
Cc1ccc(OCC(=O)NNC(=O)C2CSC3(C)CCC(=O)N23)cc1 (stereo not drawn)	-11%	9%	nt	0%	-2%	-6	nt
O=C(COC(=O)COc1ccccc1)Nc1ncc([N+](=O)[O-])s1	?	?	nt	10µM*	?	-53*	30*	Pol kappa inh-2=12*
CCN(Cc1ccccc1)C(=O)c1cc2c(s1)-c1c(C)cccc1OC2	-2%	20%	8%	-7%	nt	nt	nt
COC(=O)c1c(C)[nH]c(C(=O)COC(=O)CCc2ccc(OC)c(OC)c2)c1C	nt	nt	nt	-10%	1%	-1	nt
COc1cc(/C=C2/C(=O)NN(c3ccc(Cl)cc3)C2=O)cc(Br)c1O	-21%	?	?	-13%	-23%	?	nt
NC1=NC(=O)/C(=C/c2cccc(F)c2)S1	-22%	4%	2%	0%	9%	-4	nt
O=C(N/N=C/c1ccc(F)cc1)c1ccccc1	0%	32%	24%	-5%	-11%	10	nt
O=C(O)c1cccc(NS(=O)(=O)c2ccc(-c3ccc(S(=O)(=O)Nc4cccc(C(=O)O)c4)cc3)cc2)c1	50µM*	?	?	?	-9%	?	?	Pol kappa inh-2=21*
Cc1cccc(Oc2ccc3c(c2)Oc2ccccc2NC3=O)c1	?	71µM*	13µM*	50µM*	nt	nt	?
Cc1ccc(-c2nn(-c3ccccc3)cc2/C=C2\SC(=S)N(CC(=O)O)C2=O)cc1	-1%	?	5%	?	-4%	-7	nt	GALK confirm=42µM*;Redox cycling=6%;HEK293 viability=-1%
CC(=O)NCc1ccc(C(=O)COC(=O)COc2ccccc2)s1	?	45µM*	nt	22µM*	-18%	-1	76*
Cc1[nH][nH]c(=O)c1C(c1ccc(-c2cccc(Cl)c2)o1)c1c(C)[nH][nH]c1=O	0%	2.8µM*	4%	79µM*	-30%	-15	nt	GALK confirm=53µM*;Redox cycling=6.7µM*;HEK293 viability=-5%
CC(C)(C)C(=O)Nc1ccc2c(c1)C(=O)C(=O)c1ccccc1-2	4%	1.4µM*	nt	nt	nt	nt	nt	HEK293 viability=5.6µM*
CN(Cc1ccco1)S(=O)(=O)c1nnc(NC(=O)c2ccccc2Cl)s1	?	?	?	50µM*	?	-29	?
Cc1cc(NS(=O)(=O)c2ccc(NC(=O)c3cc4c(=O)n5ccccc5nc4s3)cc2)nc(C)n1	89µM*	50µM*	?	20µM*	?	?	60*
C=CCSSSCC=C	0%[60.1 µM]	nt	nt	nt	nt	nt	nt
CCCN1Cc2cccc(C(=O)N3CCN(c4ccc(OC)cc4)CC3)c2C1=O	1%	9%	-12%	4%	9%	3	nt
SMILES	Pol kappa inh-1	POLI inh	Pol beta inh	Pol eta inh-1	WRN inhibitor	PI5P4K alpha inh	Pol eta inh-2	others
CC(N)C(=O)NC(CO)C(O)C(N)C=O (stereo not drawn)	-13%	12%	nt	-16%	1%	24	nt
COc1ccc(N2Cc3cccc(C(=O)Nc4cc(C)cc(C)c4)c3C2=O)cc1	?	71µM*	10µM*	79µM*	nt	nt	?	Pol kappa inh-2=42*
O=C(Nc1ccc(F)c(Cl)c1)c1cc(C2CCCN(S(=O)(=O)c3cccc4cccnc34)C2)on1 (stereo not drawn)	nt	nt	nt	nt	2%	-1	nt
Cc1cccc(NC(=O)CCc2nnc3ccc(NCc4ccco4)nn23)n1	1%	36%	?	25µM*	-7%[11.6 µM]	-21	76*
CCOC(=O)c1sc(N=NC2=C(O)CCCC2=O)c(C(=O)OCC)c1C	?	?	8.9µM*	79µM*	?	-57*	67*
O=C(Oc1cccc([N+](=O)[O-])c1)c1ccc2c(=O)n3c(nc2c1)CCC3	?	40µM*	nt	28µM*	-10%[11.6 µM]	?	76*
COC(=O)c1ccc(COc2ccccc2/C=C(\C#N)C(=O)NC(C)C)cc1	-12%	165%	1%	-3%	2%	-11	nt
Fc1ccccc1Cc1cn2cc(-c3ccc(Cl)cc3)nc2s1	4%	?	8%	-19%	nt	nt	nt
Cc1ccn2c(=O)nc(SCC(=O)NC3CCCC3)nc2c1	-4%	?	nt	22µM*	-4%[11.6 µM]	-11	76*
CN(c1ccc(Cl)cc1)S(=O)(=O)c1nnc(NC(=O)c2ccco2)s1	?	?	?	?	4%[11.6 µM]	-26	?	Pol kappa inh-2=?
CCc1ccc(N2CC(C(=O)OCc3nc4ccsc4c(=O)[nH]3)CC2=O)cc1 (stereo not drawn)	79µM*	?	nt	40µM*	-15%[11.6 µM]	-28	67*
